# Experimental data from the supplement of paper PMC10849652.
# About 8,800 targets were measured; listed, in parts, are those with a hit and a random draw of the rest. About 0.5% of all pairs of compound and target were hits. Unmarked numbers belong to inactive results.
# How the values were obtained:
# Test in all cases: log2 fold change, soluble protein after heating vs DMSO (PISA); higher = thermal stabilisation; K562 lysate, 10 uM; active = over 0.2 and 3.5 SD of the protein, either way, in both replicates (recomputed)
# nilotinib = compound: Cc1cn(-c2cc(NC(=O)c3ccc(C)c(Nc4nccc(-c5cccnc5)n4)c3)cc(C(F)(F)F)c2)cn1 [nilotinib]
# Procedure, shortened: (§1)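 The values are log-two fold changes in thermal stability compared with solvent controls and come from duplicates. They were obtained by TMTpro 16plex LC-MS/MS, with channel sums equalised, on the supernatant after 21,000xg for 90 min. That supernatant came from crude K562 extract at 1 mg/mL protein treated with 10 μM compound for 30 min, heated for 3 min across 48°C-58°C, pooled and brought to 0.5% NP-40 at 4°C.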
# [1] = compound: Cc1nc(Nc2n[nH]c3c2CN(C(=O)N[C@H](CN(C)C)c2ccccc2)C3(C)C)c2sccc2n1
# Procedure, shortened: as §1
# dasatinib = compound: Cc1nc(Nc2ncc(C(=O)Nc3c(C)cccc3Cl)s2)cc(N2CCN(CCO)CC2)n1 [dasatinib]
# Procedure, shortened: as §1
# [2] = compound: Cc1ncc(-c2ccnc(Nc3ccc(S(C)(=O)=O)cc3)n2)n1C(C)C
# Procedure, shortened: as §1
# [3] = compound: Cn1cc(-c2ccc3c(c2)CCN3C(=O)Cc2cccc(C(F)(F)F)c2)c2c(N)ncnc21
# Procedure, shortened: as §1
# tipifarnib = compound: Cn1cncc1[C@@](N)(c1ccc(Cl)cc1)c1ccc2c(c1)c(-c1cccc(Cl)c1)cc(=O)n2C [tipifarnib]
# Procedure, shortened: as §1
# [4] = compound: NC(=O)c1cnc(N[C@@H]2CCCC[C@@H]2N)nc1Nc1cccc(-n2nccn2)c1
# Procedure, shortened: as §1
# [5] = compound: NC1(c2ccc(-c3nc4ccn5c(=O)[nH]nc5c4cc3-c3ccccc3)cc2)CCC1
# Procedure, shortened: as §1
# vorinostat = compound: O=C(CCCCCCC(=O)Nc1ccccc1)NO [vorinostat]
# Procedure, shortened: as §1
# silmitasertib = compound: O=C(O)c1ccc2c(c1)nc(Nc1cccc(Cl)c1)c1ccncc12 [silmitasertib]
# Procedure, shortened: as §1
# quisinostat = compound: Cn1cc(CNCC2CCN(c3ncc(C(=O)NO)cn3)CC2)c2ccccc21 [quisinostat]
# Procedure, shortened: as §1
# [6] = compound: NC(=O)Nc1cc(-c2cccc(F)c2)sc1C(=O)N[C@H]1CCCNC1
# Procedure, shortened: as §1
# [7] = compound: NCC(=O)Nc1ccc(-n2nc(C(F)(F)F)cc2-c2ccc3c(ccc4ccccc43)c2)cc1
# Procedure, shortened: as §1
# [8] = compound: O=C1NC(=O)C(c2cnc3ccccn23)=C1c1cn2c3c(cc(F)cc13)CN(C(=O)N1CCCCC1)CC2
# Procedure, shortened: as §1
# entospletinib = compound: c1cn2cc(-c3ccc4cn[nH]c4c3)nc(Nc3ccc(N4CCOCC4)cc3)c2n1 [entospletinib]
# Procedure, shortened: as §1
# UniProt Q00987, sequence (Q00987 whole entry, looked up): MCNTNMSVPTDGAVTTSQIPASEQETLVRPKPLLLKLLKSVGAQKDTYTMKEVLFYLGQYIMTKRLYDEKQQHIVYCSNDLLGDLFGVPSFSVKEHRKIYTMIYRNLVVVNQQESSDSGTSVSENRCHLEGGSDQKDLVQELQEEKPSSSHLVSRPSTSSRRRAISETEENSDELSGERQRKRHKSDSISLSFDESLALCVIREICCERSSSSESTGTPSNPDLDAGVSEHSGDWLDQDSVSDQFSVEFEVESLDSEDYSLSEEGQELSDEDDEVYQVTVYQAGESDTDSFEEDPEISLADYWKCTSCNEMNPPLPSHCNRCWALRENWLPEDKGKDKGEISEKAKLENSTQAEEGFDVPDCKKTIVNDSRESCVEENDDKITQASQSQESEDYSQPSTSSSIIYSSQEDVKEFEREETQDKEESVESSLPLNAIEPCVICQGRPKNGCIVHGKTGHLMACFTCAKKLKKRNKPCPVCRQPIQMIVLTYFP
# UniProt Q9Y6R4, sequence (Q9Y6R4 whole entry, looked up): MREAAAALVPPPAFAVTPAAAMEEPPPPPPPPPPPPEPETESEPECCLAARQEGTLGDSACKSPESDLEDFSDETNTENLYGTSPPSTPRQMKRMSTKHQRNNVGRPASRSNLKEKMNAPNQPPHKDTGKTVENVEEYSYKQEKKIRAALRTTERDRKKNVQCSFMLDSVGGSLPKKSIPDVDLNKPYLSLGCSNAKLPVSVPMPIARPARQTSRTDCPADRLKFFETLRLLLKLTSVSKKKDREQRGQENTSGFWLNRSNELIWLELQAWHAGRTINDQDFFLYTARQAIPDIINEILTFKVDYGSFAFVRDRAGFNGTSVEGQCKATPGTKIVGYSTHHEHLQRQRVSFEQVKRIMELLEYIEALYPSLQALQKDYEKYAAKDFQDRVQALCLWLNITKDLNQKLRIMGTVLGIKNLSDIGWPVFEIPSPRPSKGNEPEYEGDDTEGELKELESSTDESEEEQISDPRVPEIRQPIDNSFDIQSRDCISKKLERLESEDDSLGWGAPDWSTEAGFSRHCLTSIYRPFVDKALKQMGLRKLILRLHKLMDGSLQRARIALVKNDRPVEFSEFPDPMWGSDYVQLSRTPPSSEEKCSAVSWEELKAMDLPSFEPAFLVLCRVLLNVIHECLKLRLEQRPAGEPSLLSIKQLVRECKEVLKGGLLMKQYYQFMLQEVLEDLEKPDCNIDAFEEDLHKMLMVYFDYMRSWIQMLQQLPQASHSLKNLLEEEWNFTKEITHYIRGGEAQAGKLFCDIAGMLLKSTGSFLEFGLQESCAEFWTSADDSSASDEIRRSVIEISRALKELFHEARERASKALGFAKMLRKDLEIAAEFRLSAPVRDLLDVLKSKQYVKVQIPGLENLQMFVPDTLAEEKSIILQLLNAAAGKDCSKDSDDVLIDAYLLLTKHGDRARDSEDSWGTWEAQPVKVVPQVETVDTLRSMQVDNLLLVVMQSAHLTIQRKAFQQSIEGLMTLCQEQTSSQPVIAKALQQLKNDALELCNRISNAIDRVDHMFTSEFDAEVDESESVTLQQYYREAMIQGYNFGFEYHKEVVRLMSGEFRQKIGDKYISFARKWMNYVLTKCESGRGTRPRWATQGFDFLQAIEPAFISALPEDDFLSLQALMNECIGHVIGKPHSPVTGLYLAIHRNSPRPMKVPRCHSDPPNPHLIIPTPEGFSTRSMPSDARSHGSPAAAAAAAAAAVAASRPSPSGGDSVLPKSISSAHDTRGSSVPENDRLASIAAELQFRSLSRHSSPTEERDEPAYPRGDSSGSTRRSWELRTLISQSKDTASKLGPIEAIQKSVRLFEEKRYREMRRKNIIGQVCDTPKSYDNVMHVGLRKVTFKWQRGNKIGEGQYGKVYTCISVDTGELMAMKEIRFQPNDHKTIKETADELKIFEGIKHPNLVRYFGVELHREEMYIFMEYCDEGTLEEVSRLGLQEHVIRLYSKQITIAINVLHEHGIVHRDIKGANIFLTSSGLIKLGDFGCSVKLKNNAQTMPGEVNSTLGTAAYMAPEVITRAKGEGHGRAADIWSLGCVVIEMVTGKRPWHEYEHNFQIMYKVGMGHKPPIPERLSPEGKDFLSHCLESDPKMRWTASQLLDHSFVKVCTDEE
# UniProt Q12851, sequence (Q12851 whole entry, looked up): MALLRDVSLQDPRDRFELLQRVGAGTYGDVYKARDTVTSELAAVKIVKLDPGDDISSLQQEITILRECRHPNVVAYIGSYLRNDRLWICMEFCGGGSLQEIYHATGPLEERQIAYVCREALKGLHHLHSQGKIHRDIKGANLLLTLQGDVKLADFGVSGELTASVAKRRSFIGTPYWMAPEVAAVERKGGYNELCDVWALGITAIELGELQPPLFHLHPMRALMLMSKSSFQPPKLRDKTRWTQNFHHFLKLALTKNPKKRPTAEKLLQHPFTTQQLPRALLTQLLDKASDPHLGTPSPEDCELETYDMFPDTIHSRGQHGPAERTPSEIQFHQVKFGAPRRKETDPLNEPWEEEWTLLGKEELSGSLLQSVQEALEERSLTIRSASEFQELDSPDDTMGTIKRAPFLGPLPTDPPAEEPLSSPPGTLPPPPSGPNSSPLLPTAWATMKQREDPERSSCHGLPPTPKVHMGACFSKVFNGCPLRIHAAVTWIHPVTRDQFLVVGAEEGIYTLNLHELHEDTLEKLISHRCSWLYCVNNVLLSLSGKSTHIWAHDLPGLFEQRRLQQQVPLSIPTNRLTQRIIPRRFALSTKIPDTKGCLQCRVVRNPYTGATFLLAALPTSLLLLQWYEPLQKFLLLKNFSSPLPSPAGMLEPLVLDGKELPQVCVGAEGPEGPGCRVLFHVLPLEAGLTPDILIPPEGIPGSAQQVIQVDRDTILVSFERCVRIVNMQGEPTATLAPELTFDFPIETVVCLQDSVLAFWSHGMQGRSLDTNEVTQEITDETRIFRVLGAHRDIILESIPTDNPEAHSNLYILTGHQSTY
# UniProt A1L020, sequence (A1L020 whole entry, looked up): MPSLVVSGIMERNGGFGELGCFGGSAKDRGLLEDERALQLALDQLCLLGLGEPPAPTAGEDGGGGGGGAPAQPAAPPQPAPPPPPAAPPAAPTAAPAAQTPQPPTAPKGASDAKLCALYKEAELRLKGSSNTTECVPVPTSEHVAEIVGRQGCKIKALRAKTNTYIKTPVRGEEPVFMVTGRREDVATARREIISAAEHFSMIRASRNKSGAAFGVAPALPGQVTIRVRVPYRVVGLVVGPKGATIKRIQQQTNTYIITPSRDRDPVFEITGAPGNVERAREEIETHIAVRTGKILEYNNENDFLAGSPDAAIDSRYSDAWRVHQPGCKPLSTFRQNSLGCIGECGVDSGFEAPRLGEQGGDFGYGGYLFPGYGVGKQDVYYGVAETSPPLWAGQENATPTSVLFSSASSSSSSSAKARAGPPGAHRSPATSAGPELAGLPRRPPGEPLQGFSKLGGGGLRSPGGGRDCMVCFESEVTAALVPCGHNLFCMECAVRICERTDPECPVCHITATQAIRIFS
# UniProt Q9BVG8, sequence (Q9BVG8 whole entry, looked up): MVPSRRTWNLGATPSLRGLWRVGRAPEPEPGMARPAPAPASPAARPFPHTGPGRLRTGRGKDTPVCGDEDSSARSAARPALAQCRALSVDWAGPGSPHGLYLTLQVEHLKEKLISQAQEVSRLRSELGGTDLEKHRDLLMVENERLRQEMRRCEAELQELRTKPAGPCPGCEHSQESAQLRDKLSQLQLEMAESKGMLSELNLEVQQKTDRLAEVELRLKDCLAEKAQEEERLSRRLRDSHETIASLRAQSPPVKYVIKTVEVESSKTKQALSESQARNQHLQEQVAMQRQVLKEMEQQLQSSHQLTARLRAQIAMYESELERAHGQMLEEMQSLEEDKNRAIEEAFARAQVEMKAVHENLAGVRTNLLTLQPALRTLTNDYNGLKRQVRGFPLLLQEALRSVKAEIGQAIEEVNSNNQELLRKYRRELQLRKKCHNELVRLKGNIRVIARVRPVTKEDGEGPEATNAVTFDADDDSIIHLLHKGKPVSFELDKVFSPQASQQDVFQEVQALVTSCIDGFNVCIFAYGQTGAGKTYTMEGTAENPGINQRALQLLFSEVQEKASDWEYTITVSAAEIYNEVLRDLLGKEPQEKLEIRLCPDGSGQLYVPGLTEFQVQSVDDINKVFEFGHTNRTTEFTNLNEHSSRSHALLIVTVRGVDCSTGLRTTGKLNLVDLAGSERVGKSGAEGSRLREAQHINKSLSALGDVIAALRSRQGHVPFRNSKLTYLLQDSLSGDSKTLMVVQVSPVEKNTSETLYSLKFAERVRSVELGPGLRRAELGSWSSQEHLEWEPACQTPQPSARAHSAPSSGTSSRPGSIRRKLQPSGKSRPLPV
# UniProt P53667, sequence (P53667 whole entry, looked up): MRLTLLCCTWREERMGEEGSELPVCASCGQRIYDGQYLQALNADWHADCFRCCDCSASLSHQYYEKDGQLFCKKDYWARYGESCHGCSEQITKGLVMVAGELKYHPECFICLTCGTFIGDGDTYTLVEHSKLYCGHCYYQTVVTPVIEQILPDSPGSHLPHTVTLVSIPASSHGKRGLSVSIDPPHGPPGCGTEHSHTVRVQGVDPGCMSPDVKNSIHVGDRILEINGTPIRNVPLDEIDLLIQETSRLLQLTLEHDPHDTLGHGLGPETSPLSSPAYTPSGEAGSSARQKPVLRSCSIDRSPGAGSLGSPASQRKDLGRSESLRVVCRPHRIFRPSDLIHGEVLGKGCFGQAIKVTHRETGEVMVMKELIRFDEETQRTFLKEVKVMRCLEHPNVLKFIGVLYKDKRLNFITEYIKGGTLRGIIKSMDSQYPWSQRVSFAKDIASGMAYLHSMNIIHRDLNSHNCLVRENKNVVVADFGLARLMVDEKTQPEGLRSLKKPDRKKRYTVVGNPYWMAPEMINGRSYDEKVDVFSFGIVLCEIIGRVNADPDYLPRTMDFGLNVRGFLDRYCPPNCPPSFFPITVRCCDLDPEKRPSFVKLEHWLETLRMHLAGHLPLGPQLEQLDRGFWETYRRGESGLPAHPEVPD
# UniProt O15243, sequence (O15243 whole entry, looked up): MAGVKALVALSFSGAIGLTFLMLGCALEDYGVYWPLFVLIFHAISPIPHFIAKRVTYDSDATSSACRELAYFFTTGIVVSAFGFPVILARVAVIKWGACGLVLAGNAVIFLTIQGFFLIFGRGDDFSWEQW
Target,log2 fold change (nilotinib),log2 fold change [1],log2 fold change (dasatinib),log2 fold change [2],log2 fold change [3],log2 fold change (tipifarnib),log2 fold change [4],log2 fold change [5],log2 fold change (vorinostat),log2 fold change (silmitasertib),log2 fold change (quisinostat),log2 fold change [6],log2 fold change [7],log2 fold change [8],log2 fold change (entospletinib)
KIF21A (UniProt H0YI78),0.067,-0.005,0.044,0.143,0.055,-0.069,0.104,0.082,-0.113,-0.016,–,–,–,–,–
MPP5 (UniProt Q8N3R9),0.015,-0.013,0.028,-0.069,0.009,0.142,–,-0.053,0.016,-0.1,-0.052,0.002,0.015,0,0.013
LRP1 (UniProt Q07954),–,–,–,–,–,–,0.122,–,–,–,-0.936 (active),0.114,0.233,0.296,-0.032
MAP3K4 isoform 2 (UniProt Q9Y6R4),–,–,–,–,–,–,–,–,–,–,0.009,0.112,–,0.034,–
MAPK3 (UniProt H0YEX6),-0.522,0.646,–,0.12,–,0.097,–,–,–,–,–,–,–,–,–
MAST2 (UniProt Q6P0Q8),–,–,0.049,–,0.044,–,-0.005,-0.036,-0.166,0.055,-0.024,0.047,0.062,-0.013,-0.189
KRAS isoform 2 (UniProt P01116),–,–,-0.029,–,-0.025,–,-0.046,0.036,0.068,-0.015,0.018,0.001,–,-0.045,-0.129
LRRC9 (UniProt Q6ZRR7),–,–,–,–,–,–,–,–,–,–,-0.171,-0.038,0.106,-0.034,0.011
MDM1 (UniProt Q8TC05),-0.073,-0.008,0.015,-0.149,0.056,0.006,-0.005,0.061,0.085,0.093,–,–,0.056,–,-0.119
MAPK7 (UniProt Q13164),–,–,–,–,–,–,0.028,0.011,-0.102,0,-0.156,-0.044,–,-0.01,0.029
MDM2 isoform 11 (UniProt Q00987),–,–,–,–,–,–,–,-0.195,-0.062,0,-0.2,-0.077,-0.137,-0.039,–
LRRC7 (UniProt Q96NW7),–,–,0.059,–,-0.043,–,0.069,–,–,–,0.128,-0.009,-0.097,-0.012,-0.108
LRRIQ1 (UniProt Q96JM4),–,–,–,–,–,–,0.019,–,–,–,-0.518,0.242,0.056,0.754 (active),–
MOCS3 (UniProt O95396),-0.008,-0.054,-0.056,0.056,-0.049,0.045,–,-0.03,-0.458 (active),-0.012,-0.219,-0.054,0.062,0.053,0.035
MAPK12 (UniProt P53778),0.082,0.048,-0.057,0.085,0.375 (active),-0.005,–,-0.044,0.181,-0.027,0.051,-0.015,0,-0.067,-0.027
MAP4K2 (UniProt Q12851),–,–,0.511,–,0.123,–,0.159,-0.062,-0.263,0.064,-0.193,0.965 (active),0.03,-0.104,0.15
LRPPRC (UniProt H7C3W8),–,–,–,–,–,–,–,–,–,–,–,–,0.792,–,–

Target,log2 fold change (nilotinib),log2 fold change [1],log2 fold change (dasatinib),log2 fold change [2],log2 fold change [3],log2 fold change (tipifarnib),log2 fold change [4],log2 fold change [5],log2 fold change (vorinostat),log2 fold change (silmitasertib),log2 fold change (quisinostat),log2 fold change [6],log2 fold change [7],log2 fold change [8],log2 fold change (entospletinib)
MEGF8 (UniProt Q7Z7M0),–,–,-0.059,–,-0.003,–,–,-0.073,0.05,-0.062,0.047,-0.073,–,0.02,-0.048
LSM11 (UniProt P83369),–,–,0.266,–,-0.049,–,–,-0.037,-0.027,0.194,-0.114,0.049,0.233,0.014,-0.02
MAP4K4 isoform 6 (UniProt O95819),–,–,-0.01,–,0.115,–,0.021,0.083,-0.134,0.02,–,–,–,–,0.094
KIFC3 isoform 6 (UniProt Q9BVG8),–,–,-0.055,–,-0.146,–,–,-0.213,-0.025,-0.124,-0.189,0.079,0.03,0.119,-0.063
LY6E (UniProt Q16553),-0.141,0.031,–,0.056,–,0.033,0.08,–,–,–,–,–,0.165,–,-0.013
LYN isoform 2 (UniProt P07948),0.125,0.143,0.438,0.257,0.061,-0.615,–,-0.053,-0.118,0.049,-0.111,0.748,–,-0.31,0.129
MRPL22 (UniProt Q9NWU5),0.04,0.017,–,0.03,–,-0.003,-0.073,0.081,-0.687 (active),0.001,0.025,-0.001,–,-0.007,–
LEPROT (UniProt O15243),–,–,–,–,–,–,-0.147,0.024,-0.641 (active),0.167,-0.089,0.092,–,-0.007,0.115
MEX3A (UniProt A1L020),0.026,-0.069,-0.029,-0.137,-0.084,0.211,–,–,–,–,–,–,-0.106,–,–
KRI1 (UniProt Q8N9T8),-0.099,0.02,-0.025,0,-0.014,-0.073,–,0.06,-0.285 (active),-0.023,-0.125,-0.006,0.085,-0.007,-0.07
KLC1 isoform 10 (UniProt Q07866),–,–,–,–,–,–,–,-0.159,-0.144,-0.165,–,–,–,–,-0.171
MBTPS1 (UniProt Q14703),–,–,0.106,–,-0.101,–,–,-0.045,0.116,-0.023,-0.053,0.026,0.17,-0.044,0.094
KMT2B (UniProt Q9UMN6),–,–,0.013,–,0.108,–,–,0.122,0.531,-0.76 (active),0.346,-0.047,–,0.211,0.116
KIF26A (UniProt Q9ULI4),0.035,-0.013,0.003,0.01,0.014,0.226,–,-0.091,-0.178,0.068,-0.092,-0.078,-0.01,-0.016,0.057
LIMK1 (UniProt P53667),-0.315,0.008,0.4,0.031,0.146,0.102,0.118,–,–,–,-0.145,0.126,-0.127,0.281,0.027
MAPKAP1 (UniProt Q9BPZ7),0.105,-0.118,-0.085,0.083,-0.003,-0.056,–,-0.093,-0.111,0.187,-0.087,0.042,–,-0.018,-0.157
MED25 isoform 3 (UniProt Q71SY5),0.132,0.026,-0.039,0.097,-0.017,-0.024,-0.013,-0.073,-0.294 (active),0.021,-0.008,0.029,–,0.024,0.127
